Assay results reported in the supplement of paper PMC10981050.
Where “and” joins values, the source holds several entries; their conditions need not be identical. Equal entries are not always repeated. Structures can show the parent of a compound that is named as a salt.

Tests used:
Assay in all cases: cell viability relative to vehicle control; higher = less cytotoxic
Conditions in all cases: 10 µM
K562 = test system: K562
In short: (§1)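 Screening covered the Selleck bioactive, kinase and epigenetic probe libraries, less identity-inconsistent compounds, on CRISPR-edited mutant clones and isogenic wild-type clones of four leukaemia lines. Cells, at 2000 per well in 50 µL medium, received a single 10 µM acoustically dispensed dose. After 48 h the supernatant was removed and CellTiter-Glo luminescence was read. Viability was analysed in Genedata Screener as percent of the on-plate vehicle control.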

MARIMO = test system: MARIMO
In short: as §1

MOLM14 = test system: MOLM14
In short: as §1

OCI-AML2 = test system: OCI-AML2
In short: as §1

Structure (SMILES)	cell viability (K562; SRSF2 genotype: SRSF2 P95H/wt)	cell viability (K562; SRSF2 genotype: SRSF2 wt/wt) [%]	cell viability (MARIMO; SRSF2 genotype: SRSF2 P95H/wt) [%]	cell viability (MARIMO; SRSF2 genotype: SRSF2 wt/wt) [%]	cell viability (MOLM14; SRSF2 genotype: SRSF2 P95H/wt) [%]	cell viability (MOLM14; SRSF2 genotype: SRSF2 wt/wt) [%]	cell viability (OCI-AML2; SRSF2 genotype: P95H/wt) [%]	cell viability (OCI-AML2; SRSF2 genotype: wt/wt) [%]
CCCCN(Cc1ccc(C(=O)NO)cc1)C(=O)Nc1ccccc1 [Nexturastat A]	23.9% and 35.1%	45.5	6.74	21	7.82	2.04	3.08	7.67
OB1OCc2cc(F)ccc21 [Tavaborole (AN-2690)]	88.2% and 85.6%	84.3	85.4	87.8	82.8	85.1	87.8	82.8
COc1cc2c(cc1OC)[C@@H]1Cc3ccc(OC)c(OC)c3CN1CC2 [Rotundine]	87.8% and 98.4%	101	98.2	91.1	94	95.2	95.1	90.4
O=c1[nH]cnc2[nH]ncc12 [Allopurinol Sodium (Aloprim)]	90.9% and 86.7%	90.5	89.1	93.1	86.6	91	90.6	95.1
CCC(=O)O[C@@H]1CC(=O)O[C@H](C)C/C=C/C=C/[C@H](O)[C@H](C)C[C@H](CC=O)[C@H](O[C@@H]2O[C@H](C)[C@@H](O[C@H]3C[C@@](C)(O)[C@@H](OC(=O)CC)[C@H](C)O3)[C@H](N(C)C)[C@H]2O)[C@H]1OC [Midecamycin]	84.3% and 87.1%	89.5	89.3	102	93.3	93.7	96.2	97.4
Nc1ccn([C@@H]2O[C@H](CO)[C@@H](O)[C@@H]2O)c(=O)n1 [Cytarabine hydrochloride]	83.4% and 98.6%	94.9	28.6	30.5	7.14	1.49	6.92	8.04
OCc1ccc(O[C@@H]2O[C@H](CO)[C@@H](O)[C@H](O)[C@H]2O)cc1 [Gastrodin (Gastrodine)]	102% and 101%	99.8	107	101	105	104	104	98.3
O=C(Nc1cccc(Cl)c1)Nc1ncc(CCNc2ncnc3ccsc23)s1 [SNS-314 Mesylate]	63.5% and 68.5%	75.3	68.8	76.5	18.7	12.8	28.2	30.8
C[C@@H](OC[C@@]1(c2ccccc2)CC[C@]2(CCC(=O)N2)CN1)c1cc(C(F)(F)F)cc(C(F)(F)F)c1 [Rolapitant]	54% and 72.1%	68.8	52.3	48.8	54.5	44.5	45.2	39.1
CN(C)C1CCN(C(=O)c2ccc(NC(=O)Nc3ccc(-c4nc(N5CCOCC5)nc(N5CCOCC5)n4)cc3)cc2)CC1	34.1% and 32.1%	26.6	43.2	34.9	22.1	21.3	10.5	16.2
OC(CC1c2ccccc2-c2cncn21)C1CCCCC1 (stereo not drawn)	85.4% and 94.1%	97.5	80	93.1	90.6	93.5	89.8	99.7
CCCc1cc(=O)[nH]c(=S)[nH]1 [Propylthiouracil]	107% and 91.6%	94	93.1	96.5	100	96.8	106	110
CCOc1ccccc1N=Nc1c(C)[nH]n(-c2nc(-c3ccccc3)cs2)c1=O	95.7% and 103%	91.9	101	96.5	97.8	95.9	108	97.2
CC(C(=O)Nc1cccc(/N=C/c2c(O)ccc3ccccc23)c1)c1ccccc1 (stereo not drawn) [Salermide]	82.7% and 84.2%	83.2	90.8	93.8	104	101	88.6	90.3
COc1cc2c(c(OC)c1OC)-c1c(cc3c(c1OC)OCO3)CC(C)C(C)C2 (stereo not drawn) [Schisandrin B]	76.4% and 76%	74.8	71.8	86	73	76.2	90.8	84.9
COc1ccccc1N1CCN(CCCNc2cc(=O)n(C)c(=O)n2C)CC1 [Urapidil hydrochloride]	102% and 95.6%	96.9	97.8	102	99.6	98	96.8	95.2
O=S(=O)(O)CCS [Mesna (Uromitexan, Mesnex)]	107% and 96%	103	94.2	110	104	100	92	104
Cc1cn([C@H]2O[C@@H](CO)[C@H](O)[C@H]2F)c(=O)[nH]c1=O [Clevudine (Levovir)]	91.2% and 95.1%	99.5	91.2	92.2	101	97.9	99.6	88.1
NC(=O)c1ccc(N(C(N)=O)c2c(F)cccc2F)nc1-c1ccc(F)cc1F	97.7% and 97.3%	94.1	94	97.5	96.1	105	95.3	103
C[C@H]1[C@H](C)CC[C@]2(C(=O)O)CC[C@]3(C)C(=CC[C@@H]4[C@@]5(C)C[C@@H](O)[C@H](O)C(C)(C)[C@@H]5CC[C@]43C)[C@H]12 [Corosolic acid]	94.6% and 95.3%	93.5	94.7	107	97.3	96.1	103	99.7
CN(C)CCC(c1ccc(Cl)cc1)c1ccccn1 (stereo not drawn) [Chlorpheniramine Maleate]	100% and 106%	98.2	91.4	105	94.7	101	99.4	99.1

Structure (SMILES)	cell viability (K562; SRSF2 genotype: SRSF2 P95H/wt)	cell viability (K562; SRSF2 genotype: SRSF2 wt/wt) [%]	cell viability (MARIMO; SRSF2 genotype: SRSF2 P95H/wt) [%]	cell viability (MARIMO; SRSF2 genotype: SRSF2 wt/wt) [%]	cell viability (MOLM14; SRSF2 genotype: SRSF2 P95H/wt) [%]	cell viability (MOLM14; SRSF2 genotype: SRSF2 wt/wt) [%]	cell viability (OCI-AML2; SRSF2 genotype: P95H/wt) [%]	cell viability (OCI-AML2; SRSF2 genotype: wt/wt) [%]
CCCCc1oc2ccc(NS(C)(=O)=O)cc2c1C(=O)c1ccc(OCCCN(CCCC)CCCC)cc1 [Dronedarone HCl (Multaq)]	0.8% and 0.71%	0.61	0.56	0.71	0.53	0.6	0.5	0.55
Oc1ccc(-c2c(-c3ccccc3)nn3c(C(F)(F)F)cc(C(F)(F)F)nc23)cc1	87.4% and 87.6%	83	85.7	93.3	75.9	86.1	92	103
CC(C)c1cccc(O)c(=O)c1	87.6% and 88.1%	83.2	79.5	70.3	93.5	96.4	59.6	59.8
CN1CCc2nc(C(=O)N[C@@H]3C[C@@H](C(=O)N(C)C)CC[C@@H]3NC(=O)C(=O)Nc3ccc(Cl)cn3)sc2C1 [Edoxaban]	98.2% and 93.3%	92.5	95.7	102	99.4	95.6	92.9	100
CCCCCC(=O)O[C@]1(C(C)=O)CC[C@H]2[C@@H]3CCC4=CC(=O)CC[C@]4(C)[C@H]3CC[C@@]21C [Hydroxyprogesterone caproate]	40.1% and 34.4%	39.2	29.2	24.9	38.5	21	28.8	23.7
O=C(O)CNC(=O)c1ccccc1 [Hippuric acid]	103% and 104%	106	101	112	98.4	107	103	101
CC(C)Cc1ccc(C(C)C(=O)O)cc1 (stereo not drawn) [Ibuprofen (Advil)]	99.3% and 98.5%	92.9	95.1	100	100	101	87.7	101
COc1ccc2c(c1O)-c1c(O)c(OC)cc3c1[C@H](C2)[N+](C)(C)CC3 [Magnoflorinechloride]	99.2% and 99.7%	98.2	99.4	103	103	102	93.8	98.7
NC(=O)c1cccc(-c2cccc(OC(=O)NC3CCCCC3)c2)c1	95.8% and 91.2%	96.1	95	92.4	99.5	99	88.6	96.4
C/C(=C\C(=O)Nc1ccccc1C(=O)O)c1ccc2ccccc2c1	101% and 90.8%	106	84.3	98.2	88.5	92.8	95.1	93.6
C[C@H](NCc1ccc(OCc2cccc(F)c2)cc1)C(N)=O	102%	99.9	105	102	98.2	98.2	115	106
OC(CN1CCN(c2cccc(Cl)c2)CC1)C(c1ccccc1)c1ccccc1 (stereo not drawn)	84.9% and 91.9%	91.3	84.2	90.6	86.9	94.5	86.9	89.1
O=C(O)CCCCCCCC(O)C(O)CCCCCCO (stereo not drawn) [Aleuritic Acid]	105% and 100%	97.5	107	112	98.4	107	97.2	101
N#CC(=C(O)c1ccc(Cl)cc1Cl)c1nc2ccccc2c(=O)[nH]1 [HPI-4 (Ciliobrevin A)]	91.5% and 92.8%	93.6	98.9	97	92.1	87.2	106	99.5
O=C(O)C(S)=Cc1c[nH]c2ccc(F)cc12	95.6% and 105%	97	109	109	85.2	98.3	106	103
COC(=O)C1=C(C)NC(C)=C(C(=O)OC)C1c1ccccc1[N+](=O)[O-] [Nifedipine (Adalat)]	76.5% and 90.2%	80.8	57.5	51.7	49.3	49.5	29.4	48.4
C[C@@H]1O[C@@H](OC[C@H]2O[C@@H](Oc3c(-c4ccc(O)c(O)c4)oc4cc(O)cc(O)c4c3=O)[C@H](O)[C@@H](O)[C@@H]2O)[C@H](O)[C@H](O)[C@H]1O [Rutin (Rutoside)]	106% and 105%	109	108	106	105	103	105	115
C[C@@H]1O[C@@H](O[C@H]2[C@H](Oc3cc(O)c(C(=O)CCc4ccc(O)cc4)c(O)c3)O[C@H](CO)[C@@H](O)[C@@H]2O)[C@H](O)[C@H](O)[C@H]1O [Naringin Dihydrochalcone (Naringin DC)]	99.7% and 107%	94.5	102	105	98.4	104	96.8	111
c1ccc(Cn2c(-c3ccc(OCC(C4CCNCC4)n4c(-c5ccccc5)nc5ccccc54)cc3)nc3ccccc32)cc1 (stereo not drawn) [Deltarasin]	0.43% and 0.39%	0.44	0.34	0.33	0.28	0.28	0.24	0.3
N#Cc1ccc(C(c2ccc(C#N)cc2)n2cncn2)cc1 [Letrozole]	95.7% and 97.2%	91.9	91.9	94	96.8	92.3	87.5	90.1
